Test results from PubChem BioAssay AID504333 (National Center for Advancing Translational Sciences (NCATS), 2011).
Among all 360,000 compounds or so, about 16,000 (4.4%) were called active. Not shown: some 9% with an inconclusive outcome. The call rests on the fitted dose curve; in most records, active means well fitted inhibition curve with a large enough effect; inconclusive means small, poorly fitted or top-dose-only effect; inactive means no such curve, though single readings can be large or run the other way. This excerpt belongs to a sample that is enriched for actives.

target: Bromodomain adjacent to zinc finger domain protein 2B (Homo sapiens) (UniProt Q9UIF8); test: qHTS Assay for Inhibitors of BAZ2B; conditions: AlphaScreen BAZ2B-H3K14Ac peptide displacement; series mostly up to 114 µM; activity change, negative = inhibition: at the top concentration; further: nearly all actives have a fitted effect of over 60% in size
How it was run: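 BAZ2B (50 nM) with biotin-H3(5-23)K14Ac peptide (50 nM) in PBS pH 7.4, 0.01% Tween-20, preformed 30 min, then compound 30 min at room temperature; top concentration 110uM. AlphaScreen streptavidin donor/nickel chelate acceptor beads (10 ug/mL final), 20 min dark, signal read.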
On the % scale 0 is the no-effect control and ±100 the full control effect; potency means the concentration at half of the fitted maximal effect.

Sequence of Bromodomain adjacent to zinc finger domain protein 2B (Homo sapiens) (Q9UIF8 whole entry, looked up, the tested form may be a part): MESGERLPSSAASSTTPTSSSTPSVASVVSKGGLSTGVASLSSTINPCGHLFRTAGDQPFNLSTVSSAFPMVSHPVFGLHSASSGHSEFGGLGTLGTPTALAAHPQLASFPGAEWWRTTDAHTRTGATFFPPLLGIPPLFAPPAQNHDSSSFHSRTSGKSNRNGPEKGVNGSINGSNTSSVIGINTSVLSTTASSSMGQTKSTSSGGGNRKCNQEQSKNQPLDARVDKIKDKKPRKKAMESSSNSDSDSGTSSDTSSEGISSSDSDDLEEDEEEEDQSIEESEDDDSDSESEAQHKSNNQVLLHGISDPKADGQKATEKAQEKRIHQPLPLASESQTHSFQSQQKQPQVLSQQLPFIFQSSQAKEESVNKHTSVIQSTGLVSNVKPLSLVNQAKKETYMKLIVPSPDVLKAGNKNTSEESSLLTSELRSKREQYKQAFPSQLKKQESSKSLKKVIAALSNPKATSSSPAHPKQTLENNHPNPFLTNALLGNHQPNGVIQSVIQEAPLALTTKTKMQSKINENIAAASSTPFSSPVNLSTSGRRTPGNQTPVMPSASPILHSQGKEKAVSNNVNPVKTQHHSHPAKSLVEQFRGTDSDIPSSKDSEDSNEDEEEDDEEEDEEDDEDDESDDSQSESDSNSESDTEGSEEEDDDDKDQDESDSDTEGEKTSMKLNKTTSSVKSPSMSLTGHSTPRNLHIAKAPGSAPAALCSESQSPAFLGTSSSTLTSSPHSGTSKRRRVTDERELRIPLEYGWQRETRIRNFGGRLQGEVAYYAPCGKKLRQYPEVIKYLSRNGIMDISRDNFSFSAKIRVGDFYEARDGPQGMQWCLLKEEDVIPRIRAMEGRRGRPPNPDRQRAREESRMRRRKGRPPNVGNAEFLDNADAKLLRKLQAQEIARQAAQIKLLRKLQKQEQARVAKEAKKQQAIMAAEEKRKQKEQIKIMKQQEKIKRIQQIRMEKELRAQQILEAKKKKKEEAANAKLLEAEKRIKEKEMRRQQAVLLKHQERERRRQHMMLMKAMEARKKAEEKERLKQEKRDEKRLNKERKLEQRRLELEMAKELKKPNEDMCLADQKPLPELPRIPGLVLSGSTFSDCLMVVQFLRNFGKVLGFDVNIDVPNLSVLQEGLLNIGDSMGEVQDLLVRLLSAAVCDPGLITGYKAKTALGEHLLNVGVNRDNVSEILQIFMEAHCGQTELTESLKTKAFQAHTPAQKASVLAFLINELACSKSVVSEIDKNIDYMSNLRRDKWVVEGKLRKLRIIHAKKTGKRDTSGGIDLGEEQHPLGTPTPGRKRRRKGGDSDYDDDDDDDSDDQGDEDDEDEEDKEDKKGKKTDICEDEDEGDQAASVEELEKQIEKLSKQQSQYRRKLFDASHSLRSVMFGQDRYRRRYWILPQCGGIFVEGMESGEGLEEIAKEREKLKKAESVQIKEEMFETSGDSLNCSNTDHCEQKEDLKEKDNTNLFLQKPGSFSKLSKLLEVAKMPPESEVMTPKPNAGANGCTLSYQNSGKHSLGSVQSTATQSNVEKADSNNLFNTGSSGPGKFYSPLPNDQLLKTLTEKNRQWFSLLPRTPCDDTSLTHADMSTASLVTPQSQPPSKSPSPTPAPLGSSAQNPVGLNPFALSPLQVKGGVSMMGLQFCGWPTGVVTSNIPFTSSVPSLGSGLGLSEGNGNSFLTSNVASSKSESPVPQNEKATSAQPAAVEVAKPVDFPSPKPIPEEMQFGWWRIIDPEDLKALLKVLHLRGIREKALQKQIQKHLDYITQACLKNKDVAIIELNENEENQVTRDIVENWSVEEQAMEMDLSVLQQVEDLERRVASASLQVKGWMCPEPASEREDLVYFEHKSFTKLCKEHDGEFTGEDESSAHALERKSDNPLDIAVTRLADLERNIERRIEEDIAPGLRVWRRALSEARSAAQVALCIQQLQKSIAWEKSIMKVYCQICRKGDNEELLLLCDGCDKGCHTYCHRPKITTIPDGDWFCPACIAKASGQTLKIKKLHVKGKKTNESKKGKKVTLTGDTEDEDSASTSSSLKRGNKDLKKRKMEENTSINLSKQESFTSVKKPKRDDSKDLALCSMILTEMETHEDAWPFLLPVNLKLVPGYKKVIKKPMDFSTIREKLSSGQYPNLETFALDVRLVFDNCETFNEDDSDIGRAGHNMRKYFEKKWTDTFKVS

Activity change, negative = inhibition, inactive:
Cc1cccn2c(=O)c(C(=O)NC(C)c3ccccc3)cnc12 (stereo not drawn) -1.1%, Oc1c(Br)cccc1/C=N/Nc1c(F)c(F)c(F)c(F)c1F -1.1%, CCOc1cc(C)c(S(=O)(=O)NCc2ccccn2)cc1C -7.56%, C=CCNC(=O)c1csc(-c2ccccc2)n1 -24.1%, CCN(CCCNC(=O)Cn1ncc2c([nH]c3ccccc32)c1=O)c1cccc(C)c1 -10.1%, COc1ccc(-c2nc3sc(CCNC(=O)C(C)(C)C)c(C)n3n2)cc1 -0.378%, COc1ccccc1OCC(O)CN1CCOCC1 (stereo not drawn) -19.8%, CC1Cc2cc(S(=O)(=O)CCC(=O)Nc3ccc(F)c(Cl)c3)ccc2N1C(=O)C1CC1 (stereo not drawn) -6.1%, CCN1C(=O)c2ccccc2Sc2ccc(NC(=O)Cc3ccc(OC)cc3)cc21 -3.41%, N#C/C(=C/c1cccc([N+](=O)[O-])c1)c1nnc2n1CCCCC2 -6.09%, CCC(C(=O)Nc1cccc(Cl)c1C)n1nc(-c2ccc(C)cc2)ccc1=O (stereo not drawn) -22.7%, COc1ccccc1CN1CCC(CNC(=O)c2cnn(-c3cccc(Cl)c3)c2C2CCN(C(=O)OC(C)(C)C)CC2)CC1 4.39% [at 57.1 µM], O=C(c1ccc(Br)cc1)N(Cc1cccs1)c1ccc(F)cc1 -3.77%, CCOc1cc2[nH]c(=O)n(Cc3ccc(C(=O)NCCN(CC)CC)cc3)c(=O)c2cc1OCC 1.27%, COc1ccc2c(c1)c(N1CCCC1=O)c(C(=O)Nc1ccccc1C(F)(F)F)n2C -13.3%, O=C(CCCn1c(=O)c2cccn2c2cccnc21)NCc1ccc(F)cc1 -29.1%, CCCCc1nc2ccccc2c(=O)n1NC(=O)c1c(O)c2cccc3c2n(c1=O)CC3 23.1%, CC(=O)N1CCN(CC(c2ccccc2)c2ccccc2)CC1 -23.7%, COc1cc(OC)c(C(=O)Nc2ccccc2-c2ccccc2)cc1OC -25.7%, O=S(=O)(NC1CCCCC1N1CCN(c2ccccc2F)CC1)c1ccccc1 (stereo not drawn) -10.1% [at 57.1 µM], O=C(c1ccccc1F)N1CCC(c2nc3c(nnn3Cc3cccc(F)c3)c(=O)[nH]2)CC1 -3.32%, Cc1c(C)n(Cc2ccc(Cl)cc2)c2ccc(C(=O)N3CCN(c4ccccc4F)CC3)cc12 -36.9%, Cn1cccc1/C=C1\SC(=O)N(CC(=O)Nc2ccc(F)cc2)C1=O 2.22%, CC(=O)c1cc(C#N)c(SCC(=O)Nc2nccs2)nc1C -15.2%, CCCN(CCC)C(=O)Cn1c(=O)n(-c2ccc(Cl)cc2)c(=O)c2c3c(sc21)CCCCC3 2.25%, CCC1(C)CC(=O)c2c(ccc3oc(C(=O)Nc4ccc(C(C)=O)cc4)c(C)c23)O1 (stereo not drawn) 0.108%, COc1cc(CN2CCC(C(N)=O)CC2)ccc1OCc1ccccc1 -14.9%, CC(C)c1ccc(NC(=O)CN(C)S(=O)(=O)c2ccc3c(c2)c(=O)n(C)c(=O)n3C)cc1 -2.58%, O=C(/C=C/c1ccccc1)Nc1cc(-c2nc3cc(Cl)ccc3o2)ccc1Cl -6.45%, CCOC(=O)c1ccc(NC(=O)Cc2cccs2)cc1 4.75%, CCc1nnc(NC(=O)Cc2cccs2)s1 -9.54%, CSc1nc2ccc(S(=O)(=O)N3CCc4ccccc43)cc2s1 8.85%, Cc1ccc(-n2c(SCC(=O)c3ccccc3)nc3c([nH]c4ccccc43)c2=O)cc1 2.93%, Cc1ccc(-n2c3nc(=O)[nH]c(=O)c-3cc3c(Cl)cccc32)cc1 -1.36%, CC(CC(=O)N1CCN(c2ccccc2)CC1)c1ccccc1 (stereo not drawn) 2.9%, COc1ccc(SCc2cc(=O)c3ccc(C)c(C)c3[nH]2)cc1 8.96%, Cc1csc2nc(COC(=O)c3ccc(NC(=O)COc4ccccc4F)cc3)cc(=O)n12 2.08%, COC(=O)c1cnn(-c2ccc(C(=O)Nc3ccc(OC(F)(F)F)cc3)cc2)c1N 2.8%, COc1ccc(NC(=O)c2sc3nc[nH]c(=O)c3c2C)cc1 -19.2%, Cc1ccc(SCC(=O)Nc2ccc3oc(-c4ccccc4C)nc3c2)cc1 3.57%, O=C(NCc1ccccc1)c1cccc(NC(=O)N2CCSc3ncccc32)c1 -15.1%, CN(C(=O)CN1C(=O)/C(=C/c2ccc(Cl)cc2)SC1=S)C1CCS(=O)(=O)C1 (stereo not drawn) -16.7%, Cc1sc2nc(CSCC(=O)NC3CCCCC3)[nH]c(=O)c2c1C 9.45%, CCOc1ccc(CNCc2c(C(=O)O)c(C)n(Cc3cccc(OC)c3)c2C)cc1OC -11.8%, Cc1cc2c(cc1S(=O)(=O)CCC(=O)Nc1ccc(OC(F)(F)F)cc1)OCC(=O)N2 1.13%, COc1ccc(OCCn2cc(C(=O)C3CCCCC3)c3ccccc32)cc1 15.3% [at 57.1 µM], O=C(CSCc1ccc(Cl)cc1)N1CCN(Cc2ccc3c(c2)OCO3)CC1 -13.9%, COC(=O)c1c(NC(=O)c2c(Cl)cnn2C)sc(C)c1C -4.28%, Cc1ccc(NC(=O)CSc2nc(CSc3ccc(C)cc3)cc(=O)[nH]2)cc1 -33.2%, O=C(Nc1c(-c2ccc(F)cc2)nc2ccccn12)c1cccc(F)c1 1.7%, O=C(O)c1ccc2c(c1)C(=O)N(NC(=O)c1ccc(O)cc1)C2=O -2.56%, CSCCC(NC(=O)c1ccco1)C(=O)OCC(=O)Nc1ncc(Cl)c(C)c1Cl (stereo not drawn) -37.8%

Potency, active:
Cc1ccc(Nc2nc(-c3ccc(O)cc3O)cs2)nc1 50.1 µM, COc1ccccc1CNC(=O)CCn1c(=O)c2ccccc2n(CC(=O)Nc2cccc(Cl)c2)c1=O 79.4 µM, Cc1oc2c(C)c3oc(=O)c(CC(=O)N[C@@H](CC(C)C)C(=O)N[C@@H](Cc4ccccc4)C(=O)O)c(C)c3cc2c1C 35.5 µM, COc1ccc2c(c1OC)C(=O)N(c1ncn[nH]1)C2 56.2 µM, O=C(Cc1ccc(S(=O)(=O)N2CCCC2)s1)NC1CCCCCC1 50.1 µM, O=[N+]([O-])c1ccc(N2CCN(c3ccc(O)cc3)CC2)c(Cl)c1 20 µM, C/C(=C/c1ccccc1)C(=O)N1CCN(c2ccccc2)CC1 56.2 µM, COc1c(O)cc2oc(-c3ccc(O)c(O)c3)cc(=O)c2c1O 50.1 µM, O=C(C1=C(O)C(=O)N(CCOCCO)C1c1ccccn1)c1cccs1 (stereo not drawn) 50.1 µM, COc1ccc(S(=O)(=O)NCC(c2ccc(N(C)C)cc2)N2CCc3ccccc32)cc1OC (stereo not drawn) 11.2 µM, CCN(CC)c1cc(NC2CCCCC2)c2c3c(onc13)-c1ccccc1C2=O 3.55 µM
